PubChem BioAssay (NCATS)
Results filed as inconclusive are left out. Calls of active or inactive are those of the source. Unless noted, the call rests on the fitted dose curve; in most records, active means well fitted cell-killing curve with a large enough effect; inconclusive means small, poorly fitted or top-dose-only effect, or effect the other way; inactive means no such curve, though single readings can be large or run the other way.

Tests used:
[1] = Quantitative High-Throughput drug screen in 47 multiple myeloma cell lines against the NCATS MIPE library collection: KMS28PE_JCRB cell viability assay (AID 1918983); further: nearly all actives have a fitted effect of over 35% in size
Summary of the method: (§1)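 Viability after 48 h drug exposure was measured as ATP-dependent luminescence. Cells, 500 per well, sat at 37 °C under 5% CO2; DMSO wells set 100%, media-only wells 0%.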

[2] = Quantitative High-Throughput drug screen in 47 multiple myeloma cell lines against the NCATS MIPE library collection: L363_DSMZ cell viability assay (AID 1918984); further: nearly all actives have a fitted effect of over 40% in size
Summary of the method: as §1

[3] = Quantitative High-Throughput drug screen in 47 multiple myeloma cell lines against the NCATS MIPE library collection: KMS34_JCRB cell viability assay (AID 1918985); further: nearly all actives have a fitted effect of over 40% in size
Summary of the method: as §1

[4] = Quantitative High-Throughput drug screen in 47 multiple myeloma cell lines against the NCATS MIPE library collection: OCIMY7_PLB cell viability assay (AID 1918987); further: nearly all actives have a fitted effect of over 65% in size
Summary of the method: as §1

[5] = Quantitative High-Throughput drug screen in 47 multiple myeloma cell lines against the NCATS MIPE library collection: OCIMY5_PLB cell viability assay (AID 1918988); further: nearly all actives have a fitted effect of over 65% in size
Summary of the method: as §1

[6] = Quantitative High-Throughput drug screen in 47 multiple myeloma cell lines against the NCATS MIPE library collection: OPM1_PLB cell viability assay (AID 1918989); further: nearly all actives have a fitted effect of over 40% in size
Summary of the method: as §1

[7] = Quantitative High-Throughput drug screen in 47 multiple myeloma cell lines against the NCATS MIPE library collection: SKMM1_PLB cell viability assay (AID 1919863); conditions: SKMM1 myeloma viability, CellTiter-Glo ATP, 48 h; viability: stronger effect = lower value; further: nearly all actives have a fitted effect of over 35% in size
Summary of the method: as §1

[8] = Quantitative High-Throughput drug screen in 47 multiple myeloma cell lines against the NCATS MIPE library collection: U266_ATCC cell viability assay (AID 1919864); further: nearly all actives have a fitted effect of over 35% in size
Summary of the method: as §1

[9] = Quantitative High-Throughput drug screen in 47 multiple myeloma cell lines against the NCATS MIPE library collection: XG6_PLB cell viability assay (AID 1919865); further: nearly all actives have a fitted effect of over 40% in size
Summary of the method: as §1

[10] = Quantitative High-Throughput drug screen in 47 multiple myeloma cell lines against the NCATS MIPE library collection: XG1_PLB cell viability assay (AID 1919866); further: nearly all actives have a fitted effect of over 35% in size
Summary of the method: as §1

[11] = Quantitative High-Throughput drug screen in 47 multiple myeloma cell lines against the NCATS MIPE library collection: VP6_DJ cell viability assay (AID 1919867); further: nearly all actives have a fitted effect of over 40% in size
Summary of the method: as §1

[12] = Quantitative High-Throughput drug screen in 47 multiple myeloma cell lines against the NCATS MIPE library collection: UTMC2_PLB cell viability assay (AID 1919868); conditions: CellTiter-Glo ATP luminescence, 48 h; viability (% of DMSO control): at 45.8 µM (top of the series) unless noted; further: nearly all actives have a fitted effect of over 55% in size
Summary of the method: as §1

[13] = Quantitative High-Throughput drug screen in 47 multiple myeloma cell lines against the NCATS MIPE library collection: PE2_PLB cell viability assay (AID 1919869); further: nearly all actives have a fitted effect of over 35% in size
Summary of the method: as §1

[14] = Quantitative High-Throughput drug screen in 47 multiple myeloma cell lines against the NCATS MIPE library collection: PCM6_Riken cell viability assay (AID 1919870); further: nearly all actives have a fitted effect of over 30% in size
Summary of the method: as §1

[15] = Quantitative High-Throughput drug screen in 47 multiple myeloma cell lines against the NCATS MIPE library collection: RPMI8226_ATCC cell viability assay (AID 1919871); further: nearly all actives have a fitted effect of over 30% in size
Summary of the method: as §1

[16] = Quantitative High-Throughput drug screen in 47 multiple myeloma cell lines against the NCATS MIPE library collection: OPM2_DSMZ cell viability assay (AID 1919872); further: nearly all actives have a fitted effect of over 30% in size
Summary of the method: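 Myeloma cells (500 per well) were exposed to MIPE 4.0 compounds by pin transfer and incubated 48 hours at 37C, 5% CO2. Viability was read as ATP by CellTiter-Glo luminescence, normalised to DMSO (100%) and media-only (0%) wells.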

[17] = Quantitative High-Throughput drug screen in 47 multiple myeloma cell lines against the NCATS MIPE library collection: KMS11_JCRBsus cell viability assay (AID 1919873); further: nearly all actives have a fitted effect of over 50% in size
Summary of the method: as §1

[18] = Quantitative High-Throughput drug screen in 47 multiple myeloma cell lines against the NCATS MIPE library collection: KMS28BM_JCRB cell viability assay (AID 1919874); further: nearly all actives have a fitted effect of over 35% in size
Summary of the method: as §1

[19] = qHTS drug screen for cell cycle checkpoint inhibitors in PARPi-resistant BRCA-mutant ovarian cancer cell lines. (AID 1963452; calls by dose curve); conditions: PEO1/OlaR viability, CellTiter-Glo luminescence, 96 h; for Z-AUC: stronger effect = lower value
Summary of the method: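 PEO1, PEO4 and PEO1/OlaR ovarian cancer cells, 600 per well, exposed 96 h at 37C to a dilution series. Viability read by CellTiter-Glo luminescence, normalized to DMSO and empty wells; activity summarized as Z-AUC.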

[20] = qHTS for identification of novel therapeutic agents for treatment of microphthalmiaassociated transcription factor (MiT) renal cell carcinoma (RCC) (AID 1963991; calls by dose curve); conditions: CellTiter-Glo, 48 h; for Potency: active = Z-AUC below -0.8 in all three lines; for z-score: stronger effect = lower value
Summary of the method: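 Viability of three TFE3-fusion renal carcinoma lines measured by CellTiter-Glo after 48 h treatment with each of 1912 compounds at 11 concentrations. Responses scaled between DMSO (100%) and empty wells (0%) before curve fitting.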

[21] = measured here: PEO1 parental Z-AUC
[22] = TFE3-RCC UOK109 viability, measured here: UOK109 Z-AUC
[23] = TFE3-RCC viability, measured here: UOK124 Z-AUC
[24] = TFE3-RCC viability, measured here: UOK145 Z-AUC
Potency means the concentration at half of the fitted maximal effect.

Nc1cc(C(F)(F)F)c(-c2cc(N3CCOCC3)nc(N3CCOCC3)n2)cn1
-1.62: z-score [20, 24]
inactive: Z-AUC [19] -2.03
active: Potency [1] 935 nM | Potency [2] 209 nM | Potency [3] 833 nM | Potency [4] 590 nM | Potency [5] 187 nM | Potency [6] 1050 nM | Potency [7] 662 nM | Potency [8] 4690 nM | Potency [9] 662 nM | Potency [10] 469 nM | Potency [11] 743 nM | Potency [12] 264 nM | Potency [13] 935 nM | Potency [14] 1480 nM | Potency [15] 526 nM | Potency [16] 2640 nM | Potency [17] 66.2 nM | Potency [18] 41.8 nM | Potency ([20]; TFE3-RCC UOK109 viability) 662 nM
-1.2: Z-AUC [19, 21]
-0.609: Z-AUC ([19]; measured here: PEO4 Z-AUC)
-0.856: z-score [20, 22]
-0.844: z-score [20, 23]

NC1(Cc2ccc(Cl)cc2)CCN(c2ncnc3[nH]ccc23)CC1
inactive: Z-AUC [19] -0.805
-1.02: Z-AUC [19, 21]
-1.03: Z-AUC ([19]; measured here: PEO4 Z-AUC)
active: Potency [1] 5260 nM | Potency [2] 1870 nM | Potency [3] 7430 nM | Potency [4] 5900 nM | Potency [5] 9350 nM | Potency [6] 1480 nM | Potency [7] 18700 nM | Potency [9] 13200 nM | Potency [10] 3720 nM | Potency [11] 3720 nM | Potency [13] 7430 nM | Potency [14] 5900 nM | Potency [15] 14800 nM | Potency [16] 18700 nM | Potency [17] 10500 nM | Potency [18] 4180 nM

CCN1CCN(CC(=O)Nc2ccc(-c3cccc4c(=O)cc(N5CCOCC5)oc34)c3sc4ccccc4c23)CC1
-1.8: z-score [20, 23]
-2: z-score [20, 22]
-0.89: Z-AUC [19, 21]
-2.12: z-score [20, 24]
-0.929: Z-AUC ([19]; measured here: PEO4 Z-AUC)
inactive: Z-AUC [19] -1.21
active: Potency [1] 5260 nM | Potency [2] 33.2 nM | Potency [3] 2090 nM | Potency [4] 46.9 nM | Potency [5] 1050 nM | Potency [6] 264 nM | Potency [7] 7430 nM | Potency [8] 18700 nM | Potency [9] 2350 nM | Potency [10] 935 nM | Potency [11] 469 nM | Potency [12] 187 nM | Potency [13] 833 nM | Potency [15] 1870 nM | Potency [16] 3720 nM | Potency [17] 332 nM | Potency [18] 4690 nM | Potency ([20]; TFE3-RCC UOK109 viability) 2640 nM

CCCCOc1c(C(=O)c2c(F)cc(C)cc2F)cnc2n[nH]cc12
0.585: Z-AUC [19, 21]
active: Potency [1] 5900 nM | Potency [2] 3320 nM | Potency [3] 2350 nM | Potency [4] 4180 nM | Potency [5] 4180 nM | Potency [6] 11800 nM | Potency [7] 5260 nM | Potency [8] 13200 nM | Potency [9] 2350 nM | Potency [10] 2960 nM | Potency [11] 3320 nM | Potency [12] 3320 nM | Potency [13] 3720 nM | Potency [14] 2640 nM | Potency [15] 5900 nM | Potency [16] 7430 nM | Potency [17] 2640 nM | Potency [18] 2960 nM
inactive: Z-AUC [19] 0.41
-0.136: Z-AUC ([19]; measured here: PEO4 Z-AUC)

Cn1c2ccccc2c2c3c(c4c5ccccc5n(CCC#N)c4c21)CNC3=O
-0.993: z-score [20, 22]
active: Potency [1] 14800 nM | Potency [2] 209 nM | Potency [3] 3720 nM | Potency [4] 590 nM | Potency [5] 5900 nM | Potency [6] 296 nM | Potency [7] 8330 nM | Potency [8] 4690 nM | Potency [9] 526 nM | Potency [10] 2350 nM | Potency [11] 2960 nM | Potency [12] 2640 nM | Potency [13] 1870 nM | Potency [14] 1870 nM | Potency [15] 20900 nM | Potency [16] 11800 nM | Potency ([20]; TFE3-RCC UOK109 viability) 7430 nM
-2.34: z-score [20, 23]
-1.08: Z-AUC ([19]; measured here: PEO4 Z-AUC)
inactive: Z-AUC [19] -0.442
-1.02: Z-AUC [19, 21]
-1.2: z-score [20, 24]

COc1ccc(-c2cc3c(C)nc(N)nc3n(C3CCC(OCCO)CC3)c2=O)cn1 (stereo not given)
-1.44: Z-AUC ([19]; measured here: PEO4 Z-AUC)
-2.61: z-score [20, 24]
active: Potency [1] 33.2 nM | Potency [2] 10.5 nM | Potency [3] 74.3 nM | Potency [4] 118 nM | Potency [5] 83.3 nM | Potency [6] 46.9 nM | Potency [7] 13.2 nM | Potency [9] 66.2 nM | Potency [10] 18.7 nM | Potency [11] 1 nM | Potency [12] 52.6 nM | Potency [13] 46.9 nM | Potency [14] 264 nM | Potency [15] 26.4 nM | Potency [16] 66.2 nM | Potency [17] 7.4 nM | Potency [19] 490 nM | Potency ([20]; TFE3-RCC UOK109 viability) 11.8 nM
-1.31: z-score [20, 23]
-1.22: Z-AUC [19, 21]
-2.89: z-score [20, 22]

CCN(CC)CCNC(=O)c1ccc2nc(-c3ccccc3)c(-c3ccc(CN4CCC(n5c(=O)[nH]c6ccccc65)CC4)cc3)nc2c1
-1.23: Z-AUC [19, 21]
-1.53: Z-AUC ([19]; measured here: PEO4 Z-AUC)
inactive: Z-AUC [19] -1.13
active: Potency [1] 23500 nM | Potency [2] 418 nM | Potency [3] 20900 nM | Potency [4] 1050 nM | Potency [5] 10500 nM | Potency [6] 743 nM | Potency [7] 20900 nM | Potency [8] 8330 nM | Potency [9] 296 nM | Potency [10] 590 nM | Potency [11] 372 nM | Potency [12] 1320 nM | Potency [13] 1050 nM | Potency [14] 332 nM | Potency [15] 20900 nM | Potency [17] 2350 nM | Potency [18] 16600 nM
